Screens (PubChem BioAssay)
Pf growth 96h – inhibits malaria parasite growth, 96 h; P. falciparum luciferase reporter growth, 96 h; Potency, µM (doses to about 28.7 µM), actives largely listed as inhibitors; 320,000 compounds, 6.9% hits; AID 504834
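Infected RBCs, 2% Hct / 0.05% parasitemia final; luciferase-reporter P. falciparum; cpd 96 h, 37 C, 5% CO2; luciferase detection reagent; luminescence.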
Sm TGR block – S. mansoni TGR enzyme inhibition | purified TGR, DTNB reduction, TNB absorbance 405 nm | Q962Y6 | 360,000 compounds, 3% hits | Potency, µM (doses to about 114 µM), usual class: inhibitors | AID 485364; further: nearly all actives have a fitted effect of over 60% in size
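First, TGR (20 nM dispensed) and NADPH were mixed with compound. Second, a 15 min room-temperature incubation followed. Third, further NADPH and then DTNB were added to start the reaction. Finally, TNB absorbance was monitored kinetically.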
Pf growth 48h – inhibits P. falciparum growth in the first generation, 48 h; 310,000 compounds, 5.9% hits; P. falciparum luciferase growth in erythrocytes, 48 h; Potency, µM (doses to about 28.7 µM), usual class: inhibitors
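First compound was added to culture medium, then infected red cells at 0.1% parasitemia and 2% hematocrit (final). After incubation at 37 C under 5% CO2, luciferase detection reagent was dispensed and light output recorded.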
AMA1-RON2 inh – inhibitors of Plasmodium falciparum AMA1-RON2 interaction | AID 720542 | 360,000 compounds, 0.2% hits | Potency, µM (series often up to 58.2 µM), usual class: inhibitors | AlphaScreen AMA1-biotinylated RON2 peptide binding; further: nearly all actives have a fitted effect of over 45% in size
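AMA1 (3D7) with his tag at 25 nM final met compounds first, then biotinylated RON2 peptide at 25 nM; detection used donor plus acceptor beads, 10 µg/mL apiece, read by AlphaScreen after 30 min at room temperature.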
NS1 inh – influenza NS1 inhibition; AID 2326; Potency, µM (titrated, usually from 46.1 µM); 270,000 compounds, 0.4% hits; calls by dose curve; further: actives are rising curves; nearly all actives have a fitted effect of over 50% in size
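Compounds were scored for reversing the slow growth caused by influenza A NS1 in S. cerevisiae, measured by optical density at 600 nm. Assay medium contained 2% galactose at pH 6.0; NS1-free yeast of the same strain were the positive control.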
A number is an active result. A selection: hits, their analogues and other compounds. The true share with any hit is near 11%. Unless noted, the call rests on the fitted dose curve; in most records, active means well fitted curve in the direction sought with a large enough effect; inconclusive means small, poorly fitted or top-dose-only effect, or another doubt; inactive means no such curve, though single readings can be large; an effect the other way counts as inactive or inconclusive.

Screening COc1cc2c(cc1OC)C(c1cc(OC)c(OC)c(OC)c1)C1(O)C(=O)OCC1(O)C2 (stereo not given) returned AMA1-RON2 inh inactive.
Cc1ccc(S(=O)(=O)N2[C@@H](c3ccc(Br)cc3)C(C(=O)O)=C[C@H]2C(C)(C)C)cc1 was read as AMA1-RON2 inh inactive.
COc1ccc(NC(=S)NC(=O)c2cccnc2)cc1 was read as Pf growth 96h inconclusive, Sm TGR block 22µM, Pf growth 48h inactive, AMA1-RON2 inh inactive and NS1 inh inactive.
Screening COc1cc(C(=O)NCC(c2cccnc2)N2CCN(c3ccccc3)CC2)cc(OC)c1OC (stereo not given) returned Pf growth 96h inconclusive, Sm TGR block inactive, Pf growth 48h 13µM, AMA1-RON2 inh inactive and NS1 inh inactive.
`CCN(CC)S(=O)(=O)c1ccc(C(C)NC(=O)C2CCCN2C(=O)c2cccs2)cc1` (stereo not given) gave Pf growth 96h inconclusive, Sm TGR block inactive, Pf growth 48h inactive and AMA1-RON2 inh inactive.
Screening O=C(NC(=S)Nc1ccc(CN2CCOCC2)cc1)c1cccc(F)c1 returned Pf growth 96h inactive, Sm TGR block inconclusive, Pf growth 48h inactive, AMA1-RON2 inh inactive and NS1 inh inactive.
For COc1ccc(S(=O)(=O)N2CCc3ccccc32)cc1C(=O)OCC(=O)c1c(N)n(C)c(=O)n(C)c1=O the results were Pf growth 96h inactive, Sm TGR block inactive, Pf growth 48h 4.1µM, AMA1-RON2 inh inactive and NS1 inh inactive.
For CSc1ccc(Cl)c(C(=O)OCC(=O)N2CCN(c3ccccc3)CC2)c1 the results were Pf growth 96h inactive, Sm TGR block inactive, Pf growth 48h inactive and AMA1-RON2 inh inconclusive.
COc1ccc(Cl)cc1S(=O)(=O)N1CCN(c2ccc(F)cc2)CC1 was read as Pf growth 96h inconclusive, Sm TGR block inactive, Pf growth 48h inactive, AMA1-RON2 inh inactive and NS1 inh inactive.
CCn1c(SCC(=O)NCCc2ccccc2)nc2c([nH]c3ccccc32)c1=O was read as Pf growth 96h inactive, Sm TGR block inactive, Pf growth 48h inactive, AMA1-RON2 inh inactive and NS1 inh inactive.
`O=C(c1ccc2ccccc2c1O)N1CCCCC1` gave AMA1-RON2 inh inactive.
CN1C2CCC1/C(=C\c1ccc(F)cc1)C(=O)/C2=C/c1ccc(F)cc1 was read as Pf growth 96h inactive, Sm TGR block inactive, Pf growth 48h 0.83µM, AMA1-RON2 inh inactive and NS1 inh inactive.
Cc1ccc(C)c(CN2C(=O)c3ccccc3S(=O)c3ccc(C(=O)NCCC4=CCCCC4)cc32)c1 (stereo not given) was read as Sm TGR block inactive.
Screening CC1C(=O)N2CCCc3cc(S(=O)(=O)N4CCN(c5ccccc5F)CC4)cc1c32 (stereo not given) returned Pf growth 96h inactive, Sm TGR block inactive, Pf growth 48h 12µM, AMA1-RON2 inh inactive and NS1 inh inactive.
Cc1nc(-c2ccc(F)cc2)c(CC(=O)N(C)CC(=O)Nc2ccc(Cl)c(C(F)(F)F)c2)s1 was read as AMA1-RON2 inh inactive.
For Cc1ccc(S(=O)(=O)N2CCC(C(=O)NCC(C)(C)N3CCOCC3)CC2)c(C)c1 the results were Pf growth 96h inconclusive, Sm TGR block inactive, Pf growth 48h inactive and AMA1-RON2 inh inactive.
CCOC(=O)Cc1csc(NC(=O)CSc2nnc(C)n2C)n1 was read as Pf growth 96h 10µM, Sm TGR block inactive, Pf growth 48h inactive, AMA1-RON2 inh inactive and NS1 inh inactive.
`CCOC(=O)C(CC)Sc1nnc(COc2ccc(C)cc2)n1-c1ccccc1` (stereo not given) gave Pf growth 96h inconclusive, Sm TGR block inactive, Pf growth 48h 13.1µM, AMA1-RON2 inh inactive and NS1 inh inactive.
Screening CC1CN(S(=O)(=O)c2cc(C(=O)N(CCc3ccccc3)Cc3ccccc3)ccc2Cl)CC(C)O1 (stereo not given) returned Pf growth 96h 5.2µM, Sm TGR block inactive, Pf growth 48h 5.2µM and AMA1-RON2 inh inactive.
`NC(=S)NN=C1c2cc(OCCN3CCOCC3)ccc2-c2ccc(OCCN3CCOCC3)cc21` gave Pf growth 96h inactive, Sm TGR block inactive, Pf growth 48h 3.3µM, AMA1-RON2 inh inactive and NS1 inh inactive.
